# Test results taken from PubChem BioAssay (Tox21).
# The source made the active and inactive calls. Calls come from the whole dose curve; as a rule, active = well fitted curve in the direction sought with a large enough effect in the repeat runs; inconclusive = weak or mixed curves; inactive = flat fitted curve, though single readings scatter.
# Test: qHTS assay to test for compound auto fluorescence at 590 nm (red) in HEK293 cell free culture (AID 720683)
# Conditions: cell-free medium autofluorescence, Ex540/Em590 red; series mostly up to 91.3 µM
# Description: U.S. Tox21 Program National Center for Advancing Translational Sciences [NCATS] NIH Chemical Genomics Center [NCGC] U.S. Environmental Protection Agency [EPA] National Institutes of Environmental Health Sciences [NIEHS] National Toxicology Program [NTP] U.S. Food and Drug Administration [FDA] Tox21 Assay Overview: Compound auto fluorescence often interferes with screening of the compound library against various biological targets and signaling pathways. Some of these compounds may have fluorophoric properties. Such properties may interfere with the assay outputs resulting in false positives and/or negatives. To decrease such complications and ensure the compound activities are relevant in terms of biological response, the Tox21 10K compound library was screened for auto fluorescence. From the fluorophores used as reporter signals in our screening assays, the auto fluorescence equivalencies of compounds against three fluorophores have been evaluated: Triamterene, Fluorescein and Rose Bengal sodium for blue, green and red fluorescence, respectively. The fluorescence intensities were measured using Excitation/Emission wavelengths at 405/460nm, 485/535nm and 540/590nm for blue, green and red labels, respectively. This assay includes the red fluorescence data.
# Tox21 Assay Protocol Summary: 5 uL of culture medium (DMEM containing 10% FBS) per well was dispensed into black wall/clear bottom 1536-well plates using a Multidrop Combi Dispenser (ThermoFisher Scientific, Waltham, MA). After 23 nL compound or DMSO vehicle was transferred into assay plate by a pintool work station (Kalypsys, San Diego, CA), fluorescence intensities in the assay plates were measured by an Envision (PerkinElmer, Shelton, CT) plate reader using three labels for measuring blue, green and red fluorescence at […] 460, 535 and 590nm respectively.
# % is set by controls: 0 for no effect and ±100 for the full control effect.
Structure (SMILES),outcome,"fluorescence, % of fluorescent control"
CCN[C@@H](C)Cc1ccccc1,inactive,–
C=CCc1cc(OC)c2c(c1)OCO2,inactive,–
CCC1(c2ccccc2)C(=O)N(COC)C(=O)N(COC)C1=O,inactive,–
COc1ccc(CN2CCNCC2)c(OC)c1OC,–,-0.395% [at 18.6 µM] (inactive)
C/C=C/CC#N,inactive,–
C[C@H]1CCCC(=O)CCC/C=C/c2cc(O)cc(O)c2C(=O)O1,inactive,–
BrCC1CO1 (stereo not given),inactive,–
O=CCCl,inactive,–
O=C1CC(=O)NC(=O)N1,inactive,–
Cc1cccc2sc3nncn3c12,inactive,–
COc1ccccc1OC,inactive,–
COC(=O)[C@@H](N)CCCN/C(N)=N/[N+](=O)[O-],inactive,–
CCCCCCCCBr,inactive,–
N#CN,inactive,–
COC1=CC(=O)O[C@@H](/C=C/c2ccccc2)C1,inactive,–
CC(=NC#N)N(C)Cc1ccc(Cl)nc1,inactive,–
C=C(Cl)CCl,inactive,–
CCCC(C)C1(CC)C(=O)N=C(S)NC1=O (stereo not given),inactive,–
CCCOC(=O)Cc1ccc(OCC(=O)N(CC)CC)c(OC)c1,inactive,–
C#CCOC(=O)/C=C(C)/C=C/CC(C)CCCC(C)C (stereo not given),inactive,–

Structure (SMILES),outcome,"fluorescence, % of fluorescent control"
O=c1[nH]oc2c1CCNC2,inactive,–
O=P(O)(O)c1ccccc1,inactive,–
Cc1ccc2c(c1)C1CN(C)CCC1N2 (stereo not given),inactive,–
CCOP(=O)(CN(CCO)CCO)OCC,inactive,–
CC(=O)OCC1=C(C(=O)O)N2C(=O)[C@@H](N)[C@H]2SC1,–,0.162% [at 18.6 µM] (inactive)
C=C1CC[C@@]2(O)[C@H]3Cc4ccc(O)c5c4[C@@]2(CCN3CC2CC2)[C@H]1O5,inactive,–
COc1ccc(C=O)cc1O,inactive,–
ClC1=C(Cl)C2(Cl)C(CBr)CC1(Cl)C2(Cl)Cl (stereo not given),inactive,–
C[C@@H](N)[C@@H](O)c1ccccc1,–,0.0965% [at 18.6 µM] (inactive)
CNC(=O)Oc1cc(C)c(N(C)C)c(C)c1,inactive,–
CC(C)(O)C(Cl)(Cl)Cl,inactive,–
CCCC[N+](=O)[O-],inactive,–
O=C(NC(O)C(Cl)(Cl)Cl)NC(O)C(Cl)(Cl)Cl (stereo not given),inactive,–
O=C(Cl)CCl,inactive,–
CC1=C2[C@H]3OC(=O)[C@@H](C)[C@@H]3CC[C@@]2(C)C=CC1=O,inactive,–
O=c1[nH]c2ccccc2o1,inactive,–
C=CCN1CC[C@]23CCCC[C@H]2[C@H]1Cc1ccc(O)cc13,inactive,–
BrCCc1ccccc1,inactive,–
CCNP(=S)(OC)O/C(C)=C/C(=O)OC(C)C (stereo not given),inactive,–
Oc1ccc(Cc2ccc(O)cc2)cc1,inactive,–
